# According to PubChem BioAssay:
# “And” between values parts separate entries of the source, which are not always exact repeats. Equal entries are not always repeated. The source made the active and inactive calls. Cut-off read from the data, not from the text of the source, unless noted: active = parasite load remaining mostly below about 12% (no sharp cut-off); inactive = mostly above about 10%.
# Tests used:
# [1] = liver-stage malaria parasite growth inhibition, primary screen, cell-based, HepG2, luciferase luminescence, HepG2 viability (AID 624349);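 note: 100% = mean of DMSO negative control wells on the same plate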; settings: P. berghei liver stage in HepG2, luciferase luminescence, concentration not given here; parasite load remaining: stronger effect = lower value; viability: measured here: HepG2 viability without parasites
# [2] = stimulators of nuclear beta-catenin in C2C12, primary screen, imaging, WNT3A-conditioned medium, mouse C2C12, NPC library (AID 1117326; in the data active = nuclear beta-catenin stimulation mostly above about 4.2%, no sharp cut-off; inactive = mostly below about 10%); settings: stronger effect = higher value
# [3] = test system: Hepatitis C virus NS3 helicase; experiment: HCV NS3 helicase inhibitors, primary screen, biochemical, fluorescence polarization, LOPAC1280 library (AID 687035; in the data active = inhibition above about 37%); settings: Purified HCV NS3 helicase, Cy5-dT15 ssDNA binding fluorescence polarization; stronger effect = higher value; concentration not given here
# [4] = Cy5 fluorescence quenching or enhancement artefacts, artefact control for HCV NS3 helicase inhibitor project, biochemical, LOPAC1280 (AID 687037; call rule not given here); settings: Cy5-DNA-NS3h complex fluorescence interference counterscreen
SMILES,parasite load remaining [1],viability [1],nuclear beta-catenin stimulation ([2]; at 10 µM),"nuclear beta-catenin stimulation ([2]; stimulation, at 2 µM) [%]",inhibition [3],fluorescence ratio (interference) [4]
CCCCCCc1ccc(O)cc1O,87.3% (inactive) and 55.4% (inactive),71.9% and 91.6%,7.5% (inactive),2.1,,
O=C(O)CCCCC1CCSS1 (configuration not stated),165% (inactive),96.8%,0% (inactive),-0.2,,
CN(C)CCOC(=O)C(c1ccccc1)C1(O)CCCC1 (configuration not stated),73.9% (inactive) and 104% (inactive) and 58% (inactive),70.9% and 70% and 90.8%,0.3% (inactive),1.3,,
Nc1ccc(S(=O)(=O)NC(=O)c2ccccc2)cc1,105% (inactive) and 86.8% (inactive) and 33.6% (inactive),105% and 73% and 95.8%,1.5% (inactive),1.1,,
CC(=O)OCC(COC(C)=O)OC(C)=O,142% (inactive) and 56.1% (inactive),73.5% and 86.5%,0.2% (inactive),3.4,,
CC(=O)[C@@]1(O)CC[C@H]2[C@@H]3C[C@H](C)C4=CC(=O)C=C[C@]4(C)[C@@]3(F)[C@@H](O)C[C@@]21C,127% (inactive),102%,2.3% (inactive),0.2,,
CC(C(=O)O)c1ccc(C(=O)c2cccs2)cc1 (configuration not stated),81.3% (inactive) and 117% (inactive) and 42.2% (inactive),105% and 68.4% and 94.1%,-2.4% (inactive),-0.7,,
CC(=O)NO,102% (inactive) and 55.8% (inactive),71.8% and 93.7%,0% (inactive),0.9,,
COc1ccc(C(=O)CC(=O)c2ccc(C(C)(C)C)cc2)cc1,168% (inactive) and 61% (inactive),84.8% and 202%,-0.4% (inactive),3,,
Nc1c2ccccc2nc2ccccc12,23.3% (inactive) and 22.9% (inactive),78.7% and 67.3%,21.1% (inactive),0.1,,
NS(=O)(=O)c1cc2c(cc1Cl)NC(C1CC3C=CC1C3)NS2(=O)=O (configuration not stated),56.1% (inactive),133%,0.8% (inactive),0,-1% (inactive),1 (inactive)
CCOC(=O)C(C)(C)Oc1ccc(Cl)cc1,56.5% (inactive) and 51.6% (inactive),100% and 144%,0% (inactive),1.6,-5% (inactive),1 (inactive)
Cc1cc2nc3c(=O)[nH]c(=O)nc-3n(C[C@H](O)[C@H](O)[C@H](O)CO)c2cc1C,147% (inactive),99.8%,4.5% (inactive),2.2,,
CN(C)c1ccc2nc3ccc(=[N+](C)C)cc-3sc2c1,0.205% (inactive),47.9%,3.1% (inactive),2.2,,
CCCCC(CC)CN=C(N)NC(N)=NCCCCCCN=C(N)NC(N)=NCC(CC)CCCC (configuration not stated),-0.04% (inactive) and -6.78% (inactive),41.3% and 33.2%,-3.7% (inactive),-1.8,,
CC1CC(OC(=O)C(O)c2ccccc2)CC(C)(C)N1C (configuration not stated),101% (inactive),101%,-1.4% (inactive),-0.1,,
CC(=O)Oc1cccc(O)c1,139% (inactive) and 53% (inactive),92.8% and 100%,0.7% (inactive),2,,
C=C1c2cccc(O)c2C(O)=C2C(=O)[C@]3(O)C(O)=C(C(N)=O)C(=O)[C@@H](N(C)C)[C@@H]3[C@@H](O)[C@H]12,89.4% (inactive) and 160% (inactive) and 38% (inactive),79.4% and 68.3% and 93.9%,3.6% (inactive),2.7,,
NC(=O)c1ccccc1O,47.6% (inactive) and 47.5% (inactive),78.6% and 92.9%,0.9% (inactive),0.5,,
COc1c2occc2c(OC)c2c(=O)cc(C)oc12,32.5% (inactive) and 95.1% (inactive),48.9% and 88.8%,2.2% (inactive),0.4,,
CN(C)/N=N/c1nc[nH]c1C(N)=O,56% (inactive) and 17.1% (inactive),91.9% and 74%,1.8% (inactive),-1.7,,
O=NN(CCCl)C(=O)NC1CCCCC1,11.7% (inactive),78%,11.8% (inactive),3.7,,
